Results with a measured potency or affinity are listed apart. Calls of active or inactive are those of the source. The rule behind the calls is not given here.

The nature of this assay: mammalian cell cytotoxicity, dose response, cytotoxicity control, plate reader, cherry-pick samples (AID 504397).

`CCOC(=O)[C@@H]1[C@H]2COc3ccc(Br)cc3[C@@H]2N2C(=O)N(c3cccc(C)c3)C(=O)[C@]12C`: the result was inactive.

These data come from PubChem BioAssay AID504397 (Broad Institute, 2011).
